Experimental data from PubChem BioAssay AID2284203 (EPA ToxCast).
The source made the active and inactive calls. How the source made its calls: active means hit-call score of the fitted dose curve at least 0.9, where 1 is the maximum; inactive means score below 0.9.

Target: human Serotonin Transporter (SET), SLC6A4 (gene 6532) (UniProt P31645)
Test: ERF_FR_TR_hSLC6A4: Eurofins (ERF) Radioligand Binding LeadHunter Assay for human Serotonin Transporter (SET) human Agonism
Description: ERF_FR_TR_hSLC6A4 is a biochemical, single-readout assay that uses extracted gene-proteins in a cell-free assay. Measurements were taken 1 hour after chemical dosing in a 96-well plate. See SET Human Serotonin Transporter Binding (Antagonist Radioligand) Assay, Cerep.ERF_FR_TR_hSLC6A4 is an assay component calculated from the ERF_FR_TR_hSLC6A4 assay. It is designed to measure radioligand binding using a type of binding reporter as detected by scintillation counting with radiometry technology.Data from the assay component ERF_FR_TR_hSLC6A4 was analyzed at the assay endpoint, ERF_FR_TR_hSLC6A4, in the positive analysis fitting direction relative to DMSO as the negative control and baseline of activity. Using a type of binding reporter, loss-of-signal activity can be used to understand changes in enzymatic activity as they relate to gene SLC6A4. To generalize the intended target to other relatable targets, this assay endpoint is annotated to the transporter intended target family, where the subfamily is SLC6 / Monoamine.
Human recombinant serotonin transporter expressed in human HEK-293 cells are used in modified Tris-HCl buffer pH 7.4. A 2 ug aliquot is incubated with 0.4 nM [3H]Paroxetine for 60 minutes at 25C. Non-specific binding is estimated in the presence of 10 uM imipramine. Transporters are filtered and washed. The filters are then counted to determine [3H]Paroxetine specifically bound. Compounds are screened at 10 uM. Membrane protein may change from lot to lot; the concentration used will be adjusted if necessary.

Chain of human Serotonin Transporter (SET), SLC6A4 (gene 6532) (P31645 whole entry, looked up): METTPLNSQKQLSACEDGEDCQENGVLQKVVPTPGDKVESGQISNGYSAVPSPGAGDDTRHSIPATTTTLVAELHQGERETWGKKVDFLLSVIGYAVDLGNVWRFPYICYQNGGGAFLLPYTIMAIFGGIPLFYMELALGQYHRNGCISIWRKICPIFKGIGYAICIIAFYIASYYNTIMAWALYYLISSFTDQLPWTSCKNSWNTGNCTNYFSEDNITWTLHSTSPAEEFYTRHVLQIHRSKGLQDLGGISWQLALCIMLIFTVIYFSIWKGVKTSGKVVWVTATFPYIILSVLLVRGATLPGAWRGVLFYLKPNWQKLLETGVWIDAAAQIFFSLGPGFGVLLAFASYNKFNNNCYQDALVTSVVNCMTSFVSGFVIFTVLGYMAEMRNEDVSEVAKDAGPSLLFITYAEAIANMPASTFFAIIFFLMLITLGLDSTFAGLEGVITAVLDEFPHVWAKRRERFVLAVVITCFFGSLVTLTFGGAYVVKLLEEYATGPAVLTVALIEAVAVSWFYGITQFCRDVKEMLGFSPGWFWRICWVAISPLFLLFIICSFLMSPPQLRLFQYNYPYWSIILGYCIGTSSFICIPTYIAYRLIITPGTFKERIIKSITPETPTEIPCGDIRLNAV

Question: How did the AC50 turn out when `COc1cc(/C=C/C(=O)CC(=O)/C=C/c2ccc(O)c(OC)c2)ccc1O` was run?
Answer: 2120 nM (active)

Question: How did the outcome turn out when `CCCCC[C@H](O)CC(=O)CCc1ccc(O)c(OC)c1` was run?
Answer: inactive

Question: `O=C(/C=C/c1ccc(O)cc1)CC(=O)/C=C/c1ccc(O)cc1` was tested. Which AC50 did it give?
Answer: 3200 nM (active)
